Shown are actives, neighbours in structure and some others; about 19% of the full set was active somewhere.
TDP1 cell noCPT: qHTS for Inhibitors of human tyrosyl-DNA phosphodiesterase 1 (TDP1): qHTS in cells in absence of CPT. DT40 Tdp1-/- hTDP1 cells, no CPT, ATP luminescence, 48 h. Potency, µM (highest dose often 46.2 µM), for inactives: at the top dose activity change, negative = growth inhibition, hits mostly inhibitors. 420,000 tested, 15% active; note: potency is the fitted concentration of half-maximal effect; % is set by controls: 0 for no effect and ±100 for the full control effect; nearly all actives have a fitted effect of over 55% in size
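Stably hTDP1-transfected Tdp1-null chicken DT40 cells were treated with library compounds minus camptothecin and grown for at least 48 hr at 37 °C, after which cellular ATP was quantified by luminescence.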
TGFb inhibitor: inhibitors of TGF-b signaling; HepG2 CAGA-GFP TGF-b/SMAD3 reporter, GFP fluorescence, 18 h; TGF-beta stimulated, 500 pg/mL final; Potency, µM (doses to about 46.1 µM), for inactives: at the top dose activity, negative = inhibition, actives largely listed as inhibitors; 410,000 tested, 1.2% active; note: potency is the fitted concentration of half-maximal effect; % is set by controls: 0 for no effect and ±100 for the full control effect; nearly all actives have a fitted effect of over 65% in size
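GFP signal (ex488/em500-530) from TGF-beta-stimulated HEPG2 CAGA-GFP cells, 500 pg/mL final, 18 h at 37 degrees C in DMEM plus 1% FBS, normalized to unstimulated and DMSO-stimulated controls.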
ASM inhibitor: human S-ASM enzyme inhibition; 340,000 tested, 0.006% active; Potency, µM (doses to about 57.5 µM), for inactives: top-dose activity change, negative = inhibition, actives largely listed as inhibitors; P17405; AID 504937; placental ASM, HMU-PC fluorogenic substrate, 60 min; note: potency is the fitted concentration of half-maximal effect
Target sequence (P17405 47-631 limits assumed): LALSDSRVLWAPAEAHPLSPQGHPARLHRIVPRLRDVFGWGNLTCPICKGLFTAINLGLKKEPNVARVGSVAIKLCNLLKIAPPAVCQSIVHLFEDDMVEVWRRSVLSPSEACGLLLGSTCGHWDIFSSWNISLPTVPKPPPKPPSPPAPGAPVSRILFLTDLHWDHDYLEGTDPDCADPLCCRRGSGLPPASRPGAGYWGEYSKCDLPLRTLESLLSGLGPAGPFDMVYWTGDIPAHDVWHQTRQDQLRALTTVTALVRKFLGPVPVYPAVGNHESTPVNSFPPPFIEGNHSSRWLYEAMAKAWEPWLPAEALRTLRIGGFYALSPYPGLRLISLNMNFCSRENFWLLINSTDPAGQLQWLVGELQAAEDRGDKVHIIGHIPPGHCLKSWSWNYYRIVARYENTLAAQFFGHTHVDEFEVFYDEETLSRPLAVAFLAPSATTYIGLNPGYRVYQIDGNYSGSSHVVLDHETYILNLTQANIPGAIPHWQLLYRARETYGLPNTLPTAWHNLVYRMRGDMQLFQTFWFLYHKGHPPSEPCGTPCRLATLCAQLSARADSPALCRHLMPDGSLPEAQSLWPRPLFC
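Human placenta-derived ASM enzyme was preincubated with compound for 10 minutes at room temperature, then given fluorogenic substrate HMU-PC0 (9 uM final) for 60 minutes at 37 °C; a pH 10 stop preceded fluorescence reading at Ex 386/Em 447 nm.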
HepG2 viability: HepG2 cytotoxicity, counter-screen for TGF-b inhibitors | HepG2 CAGA-GFP viability, ATP luminescence, 18 h | Potency, µM (titrated, usually from 46.1 µM), for inactives: at the top dose activity change, negative = cytotoxicity, most hits filed as cytotoxic | 410,000 tested, 0.76% active | AID 588856; note: potency is the fitted concentration of half-maximal effect
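CellTiter-Glo luminescence gave cytotoxicity after 18 hours at 37 degrees C. The cells were HepG2 CAGA-GFP in 1% FBS DMEM, stimulated with 500 pg/mL TGF-beta after compound addition. %Activity was normalised to no-cell wells (complete cell-killing) and DMSO (no toxicity), and curves were fitted and classified.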
DT40 TDP1 CPT: DT40-hTDP1 cell growth loss with CPT. chicken DT40 Tdp1-/-;hTDP1 cells + 20 nM CPT, ATP luminescence, 48 h. Potency, µM (doses to about 46.2 µM), without a hit: top-dose activity change, negative = growth inhibition, actives largely listed as inhibitors. 420,000 tested, 12% active. AID 686979; note: potency is the fitted concentration of half-maximal effect; % is set by controls: 0 for no effect and ±100 for the full control effect; nearly all actives have a fitted effect of over 55% in size
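Chicken DT40 Tdp1-/- cells complemented with human TDP1, 400 cells/well, exposed to compounds plus 20 nM camptothecin for at least 48 h at 37 C; viability read as ATP content by CellTiter-Glo luminescence.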
IL1B secr inh: inflammasome signaling inhibition, IL-1 beta readout | 360,000 tested, 4.7% active | activity change, % at 57.5 µM | THP-1 LPS/ATP IL-1B secretion, AlphaLISA, 16 h; hits give low values | AID 743279; in the data active = activity change below about -50%; inconclusive = mostly about -30% to -49%; note: % is set by controls: 0 for no effect and ±100 for the full control effect
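THP-1 cells pretreated 1 hr with compounds (up to 57.5 uM final), then stimulated with LPS (250 ng/mL final) plus ATP (1.25 mM final); secreted IL-1B measured by AlphaLISA after 16 hr, decreased signal indicating inhibition.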
Starred values were filed as active, the others as inactive; u = inconclusive; x = not tested or not shown; [ ] = remark or other dose. Unless noted, calls come from the whole dose curve; as a rule, active = well fitted curve in the direction sought with a large enough effect; inconclusive = small, poorly fitted or top-dose-only effect, or another doubt; inactive = no such curve, though single readings can be large; an effect the other way counts as inactive or inconclusive.

SMILES | TDP1 cell noCPT | TGFb inhibitor | ASM inhibitor | HepG2 viability | DT40 TDP1 CPT | IL1B secr inh
COc1cc(Cl)c(C)cc1NC(=O)Cc1cccs1 | -4% | 3% | -2% | 0% | 12% | -1
COc1cc(OC)cc(C(=O)NNC(=O)c2ccccn2)c1 | 6.5µM* | -31% | 2% | -26% | 2.9µM* | 146
C[C@H](O)[C@@H]1C(=O)N2CCc3ccc(N4CCN(C)CC4)cc3[C@@H]2C[C@@H]1N(C)C(=O)NC1CCCCC1 | -18% | -2% | 6% | 1% | 1% | 5
CCOc1ccc(C(=O)N(Cc2sccc2C)C2CCS(=O)(=O)C2)cc1 (stereo unspecified) | -27% | x | x | -18% | u | x
COc1cccc(C(=O)NCCN2CCN(c3ccccc3)CC2)c1 | 15% | -2% | 1% | -14% | 0% | 0
COc1ccc(NS(=O)(=O)c2cc(NC(=O)c3cnc(C)cn3)ccc2N2CCCCC2)cc1 | u | -7% | -8% | 12% | u | -9
CN(C(=O)c1cccc(Nc2ccc(-c3ccc4c(c3)OCCO4)nn2)c1)C1CCCCC1 | 23µM* | -29% | -14% | -33% | 23µM* | 0
Cc1ccc(Cn2ccsc2=NC(=O)COC(=O)c2ccc(NC(=O)CC#N)cc2)cc1 | 16µM* | u | x | -21% | u | -9
COc1ccc(CC(=O)Nc2nc(-c3ccc(OC)c(OC)c3)cs2)cc1OC | 21µM* | -14% | -10% | -20% | u | -86*
CC(C)(C)C(=O)CSc1nc2ccsc2c(=O)n1Cc1ccccc1Cl | 15µM* | -1% | x | -10% | 21µM* | x
C=CCC[C@H](Cc1ccc(F)cc1)C(=O)OC[C@@H](NC(=O)[C@H](CC=C)CC(=O)NCCO)C(C)(C)C | u | u | 6% | -20% | u | -4
Cc1ccc(N(C(=O)CCl)C(C(=O)NC2CCCCC2)c2cccnc2)cc1C (stereo unspecified) | 1.6µM* | u | 1% | -26% | 1.8µM* | -100*
COc1ccc(NC(=S)N2CCC(C(=O)c3ccc(C)cc3)CC2)c(OC)c1 | 9.2µM* | -28% | -3% | -12% | 13µM* | -22
CCCN1C(=O)/C(=C/c2ccc(N3CCCC3)c(C)c2)NC1=S | 21µM* | 110% | -12% | 0% | 16µM* | -25
CCc1ccc(CCC(=O)N2CCN(S(=O)(=O)c3ccc(Br)cc3)CC2)cc1 | 18µM* | -22% | x | -14% | u | -7
C[C@H](NC(=O)CNC(=O)[C@@H](NC(=O)[C@H](Cc1ccccc1)NC(=O)CNC(=O)CNC(=O)[C@@H](N)Cc1ccccc1)[C@@H](C)O)C(=O)N[C@@H](CCCN=C(N)N)C(=O)N[C@@H](CCCCN)C(=O)N[C@@H](CO)C(=O)N[C@@H](C)C(=O)N[C@@H](CCCN=C(N)N)C(=O)N[C@H](CN)CCCCN | -1%[4.12 µM] | x | x | x | -4%[4.12 µM] | x
Cn1c(=O)c2c(nc(NCCc3ccccc3)n2CC(=O)NCCc2ccccc2)n(C)c1=O | 5% | 0% | 0% | -3% | -2% | -6
COc1ccc(-c2noc(CCC(=O)N3CCC(c4cc(C)ccc4C)CC3)n2)cc1 | -23% | -4% | -6% | -2% | 1% | -3
CCCc1cc(=O)[nH]c(Nc2ccc(O)cc2)n1 | u | -18% | 5% | 9% | -30% | 25
O=S(=O)(Nc1ccc2cn[nH]c2c1)c1ccc(Cl)cc1 | u | 5% | -1% | -15% | -17% | 10
Cc1nc(/C=C/c2ccccc2)cc(/C=C/c2ccccc2)n1 | u | -11% | 102% | -6% | -22% | 0
O=C(CN1CCc2ccccc2C1)Nc1ccc(F)cc1 | 6% | -8% | -1% | 2% | -10% | 0
COc1ccc(OC)c(NC(=O)c2oc3c(c2C)-c2nn(Cc4ccc(Cl)cc4)cc2CC3)c1 | u | -21% | x | 4% | u | x
COc1ccccc1N1CCN(C(CNC(=O)C(=O)NCCc2ccccc2)c2cccnc2)CC1 (stereo unspecified) | 8.2µM* | -19% | x | -30% | 10µM* | x
Cc1ccc(-c2cc(-c3n[nH]c(=S)o3)c3ccccc3n2)cc1 | 21µM* | -13% | -1% | 0% | 16µM* | 17
SMILES | TDP1 cell noCPT | TGFb inhibitor | ASM inhibitor | HepG2 viability | DT40 TDP1 CPT | IL1B secr inh
CCc1ccc(-c2csc3[n+]2CCN3C(C)=O)cc1 | 26µM* | 26% | 11% | -37% | u | -9
O=c1c2c3c(sc2n(CCN2CCOCC2)c(=O)n1Cc1ccco1)CCCCC3 | 10µM* | 0% | -5% | -21% | 8.2µM* | u
O=S(=O)(c1cc(C(F)(F)F)ccc1Cl)N1CCN(c2ncnc3ccccc23)CC1 | 2.1µM* | -30% | -3% | -1% | 2.1µM* | -16
COc1ccc(NC(=O)C2Cc3c(-c4ccncc4)ccnc3O2)cc1OC (stereo unspecified) | u | 24% | x | 18% | u | 0
Cn1c(CCN2CCOCC2)nc2cc(NS(=O)(=O)c3ccccc3)ccc21 | u | -5% | 2% | 1% | -12% | -18
CCN1CCN(CCCNC(=O)Cn2nc(C)n3c(cc4cc(C)ccc43)c2=O)CC1 | -23% | 0% | x | 0% | -12% | x
CN1CCc2c(sc(NC(=O)C3CCN(S(=O)(=O)c4cccs4)CC3)c2C(N)=O)C1 | 3% | -19% | x | 2% | 7% | -11
COc1ccc(N(C)S(=O)(=O)c2cccc(C(=O)OCC(=O)N3CC(C)CC(C)C3)c2)cc1 (stereo unspecified) | 21µM* | 0% | -1% | -22% | u | -27
CCCn1c(CN2CCN(C(=O)OCC)CC2)nc2c1c(=O)n(C)c(=O)n2C | 5.2µM* | 4% | 2% | -3% | 8.2µM* | 40
Cc1ccccc1OCCNc1cc(N2CCN(CCO)CC2)ccc1[N+](=O)[O-] | u | -9% | -29% | -35% | u | -76*
O=C(/C=C/NNC(=O)c1ccc(Br)cc1)c1ccccc1 | 4.1µM* | -5% | -16% | -28% | 2.9µM* | 8
c1coc(CNc2ncnc3sc4c(c23)CCCCC4)c1 | u | -2% | -5% | -10% | u | -3
O=C(c1ccc(Cl)s1)N1CCN(c2nc3ccccc3s2)CC1 | 16µM* | -7% | -7% | 4% | u | -14
COc1ccc(/C=N/NC(=O)CCn2c3ccccc3c3ccccc32)cc1O | 1.6µM* | u | -22% | -17% | 1.5µM* | -6
COc1cc(-c2ccc3c(=O)c4ccccc4n(C)c3c2)cc(OC)c1OC | 12µM* | 10% | 331% | -26% | 16µM* | u
CCOc1c(Br)cc(C(N)=O)cc1OCc1ccccc1 | -21% | -16% | -2% | -23% | 16% | 47

From PubChem BioAssay
